Assay outcomes: PubChem BioAssay, several laboratories
tim10-1 inh = growth inhibitors of tim10-1 mutant yeast, primary screen, luminescence, uHTS; S. cerevisiae tim10-1 ts strain growth, BacTiter-Glo, 24 h; inhibition, % at 20 µM; hit rate 2.2% among 330,000; AID 463190, 2010;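 active = inhibition of at least 40%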;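 note: mutant grown at 25 °C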
NALP1 yeast inh = NALP1 inflammasome inhibitors in reconstituted yeast, colorimetric, S. cerevisiae, triplicate retest | inhibition, % at 10 µM | AID 2071, 2009 | hit rate 0.61% among 280,000 | S. cerevisiae NALP1/ASC/caspase-1 growth, X-gal OD620, 72 h; in the data active = inhibition mostly above about 24%, no sharp cut-off; inactive = mostly below about 32%
tim23-1 inh = growth inhibitors of tim23-1 mutant yeast, primary screen, luminescence, uHTS; S. cerevisiae tim23-1 growth, BacTiter-Glo luminescence, 24 h; inhibition, % at 20 µM; AID 463212, 2010; hit rate 1.3% among 330,000;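 active = growth inhibition of the mutant yeast at or above 50%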;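 note: temperature-sensitive mutant grown at 25 °C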
SKKanGAS inh = S. pyogenes SKKanGAS growth inhibitors in kanamycin, primary screen, streptokinase expression inhibitor project, SKKanGAS strain, BacTiter-Glo luminescence | 6 h | inhibition, % at 7.5 µM | hit rate 1.3% among 300,000 | AID 1662, 2009;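 active = mean replicate score, as percent of positive control median, at least 50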;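 note: strain carries kanamycin resistance gene driven by streptokinase promoter and grows in 40 µg/ml kanamycin; loss of luminescence reflects streptokinase promoter inhibition or plain growth inhibition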
NLRP3 yeast inh = NALP3 inflammasome inhibitors in reconstituted yeast, primary screen, luminescence, uHTS; Yeast reconstituted NLRP3/ASC/caspase-1, beta-gal luminescence, 24 h; inhibition, % at 10 µM; hit rate 0.39% among 330,000;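 active = inhibition of 50% or more; inactive = inhibition below 50%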
TIM10 inh = growth inhibitors of isogenic TIM10 control yeast, primary screen, counter-screen for tim10-1 yeast inhibitor project, luminescence, uHTS | S. cerevisiae TIM10 strain growth, BacTiter-Glo luminescence, 24 h | inhibition, % at 10 µM | hit rate 1.4% among 330,000 | AID 463195, 2010;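 active = inhibition of 40% or more at the single tested concentration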;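 note: wild-type TIM10 isogenic control strain grown at permissive 25 °C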
tim10-1 conf = growth inhibitors of tim10-1 mutant yeast, confirmation, single concentration, luminescence, S. cerevisiae; shares compounds with tim10-1 inh; S. cerevisiae tim10-1 ts strain growth, BacTiter-Glo, 24 h; inhibition, % at 20 µM; hit rate 56% among 7,400; AID 463213, 2010;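 active = inhibition of yeast growth at or above a set limit in either of two repeat tests at 20 µM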;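 note: tim10-1 mutant grown at permissive 25 °C to find synthetic lethal compounds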
TIM10 conf = growth inhibitors of wild-type TIM10 yeast, confirmation, counter-screen for tim10-1 synthetic lethality project, single concentration, luminescence, S. cerevisiae; shares compounds with TIM10 inh; S. cerevisiae tim10 strain growth, BacTiter-Glo luminescence, 24 h; inhibition, % at 10 µM; hit rate 63% among 4,600; AID 463215, 2010;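 active = inhibition of yeast growth at or above a set limit in either of two replicates at 10 µM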; note: this counterscreen used the strain with wild-type TIM10
Hits are given with their value; 0 = inactive; - = no result shown. Hits are enriched below; roughly 4.9% of the tested compounds scored in any of these assays.

SMILES	tim10-1 inh	NALP1 yeast inh	tim23-1 inh	SKKanGAS inh	NLRP3 yeast inh	TIM10 inh	tim10-1 conf	TIM10 conf
C=CCn1c(OCc2ccccc2)n[nH]c1=S	0	0	0	0	0	0	-	-
Oc1ccccc1-c1nc(/C=C/c2ccccc2)nn1-c1ccccc1	-	0	-	0	-	-	-	-
CCOCCCNC(=O)C(c1ccc(C)cc1)N(Cc1cccs1)C(=O)CNC(C)=O (stereo not given)	0	0	0	0	0	0	-	-
CC(C)[C@H](NC(=O)OC(C)(C)C)c1nnc(S(=O)(=O)Cc2c(F)cccc2Cl)o1	61	0	0	0	0	71	64	64
COc1ccc(C(=O)n2cc(C(=O)c3cc(C)ccc3O)cn2)cc1OC	0	0	0	0	0	0	-	-
CCc1ccccc1NC(=O)C1CCCC1	0	-	0	0	0	0	-	-
Cn1c(=O)c2nc(-c3ccccc3)oc2c2ccccc21	55	0	0	0	0	59	48	68
COc1cc(NC(=O)c2ccc([N+](=O)[O-])o2)ccc1NC(=O)c1ccco1	46	0	0	0	0	47	45	60
Cc1ccc(-c2nnn(CC(=O)N(c3cccc(F)c3)C(C(=O)NC3CCCC3)c3ccco3)n2)o1 (stereo not given)	0	0	0	0	0	0	-	-
COc1ccc(OC)c(N(CC(=O)NN=C2CCN(C)CC2)S(=O)(=O)c2ccccc2)c1	0	0	0	0	0	0	-	-
CCN(CC)S(=O)(=O)c1cccc(C(=O)NC2CCCCC2)c1	0	0	0	0	0	0	-	-
Cc1cccc(NC(=O)c2ccc(Cn3cc(C(F)(F)F)ccc3=O)cc2)c1	0	0	0	0	0	0	-	-
c1csc(C2Nc3cccc4cccc(c34)N2)c1	53	0	0	0	0	48	52	0
Cc1nn(C)c(C(=O)NC(=S)Nc2ccc([N+](=O)[O-])cc2)c1Cl	52	0	0	0	0	41	40	0
O=C1Nc2ccccc2N(O)N1c1ccc(Cl)cc1	0	0	0	0	0	0	-	-
CCc1cc(C(=O)NCC(c2ccc(OC)cc2)N2CCOCC2)sc1C (stereo not given)	0	-	0	-	0	0	-	-
O=c1cc(-c2c(F)c(F)c(F)c(F)c2F)oc2c(F)c(F)c(F)c(F)c12	42	0	0	0	0	54	46	41
c1csc(C(c2nnnn2C2CCCCC2)N2CCN(c3nc4ccccc4s3)CC2)c1 (stereo not given)	-	0	-	0	-	-	-	-
Cc1ccccc1/C(N)=N/OC(=O)N1c2ccccc2Sc2ccccc21	72.4	0	0	0	0	73.7	69.3	81.3
COC(=O)C(=C/C(C)=C/c1cccnc1)C(=O)OC	50	0	0	0	0	50	41	46
O=c1c2cccc3c2c(nn1CN1CCOCC1)-c1ccccc1-3	53	0	0	0	0	41	0	52
CCOC(=O)c1ccc(NS(=O)(=O)c2ccc(SC)cc2)cc1	41	0	0	0	0	40	38	0
CCCc1cc(NCC2CCCO2)n2c(nc3ccccc32)c1C#N (stereo not given)	41	0	0	0	0	41	37	0
FC(F)(F)c1cc(-c2ccco2)nc(NCc2ccccc2)n1	0	0	0	0	0	0	-	-
COc1ccccc1C(=O)Nc1ccnn1C1CCN(C/C=C/c2ccc(F)cc2)CC1	0	0	0	0	0	0	-	-
CC(=O)Nc1cn(-c2ccccc2)nc1-c1ccccc1	0	0	0	0	0	0	-	-
CN1CCN(Cc2c(O)ccc3cc(Br)ccc23)CC1	0	0	0	0	0	0	-	-
CN(C)S(=O)(=O)Oc1cccc(C(=O)Nc2cccc(Cl)c2)c1	55	0	0	0	0	77	46	72
Cc1ccc(NC2=C/C(=N\S(=O)(=O)c3cccs3)c3ccccc3C2=O)c(C)c1	74	0	0	100	0	60	49	0
